Activity calls are given as the source filed them. Calls follow the shape of the dose curve; as a rule, active = well fitted activation curve with a large enough effect in the repeat runs; inconclusive = weak or mixed curves; inactive = flat fitted curve, though single readings scatter.
Assay: A CellTox Green Cytotoxicity Assay to monitor cytotoxicity in HepG2 cells - 0 hour (AID 1224882); also: nearly all actives have a fitted effect of over 35% in size
Settings: CellTox Green fluorescence; series mostly up to 76.8 µM
Description: National Center for Advancing Translational Sciences [NCATS]
NIH Chemical Genomics Center [NCGC]
U.S. Environmental Protection Agency [EPA]
National Institutes of Environmental Health Sciences [NIEHS]
National Toxicology Program [NTP]
Cell-based models are critical for drug discovery. Determining the natural cytotoxic effects resulting from test compounds is an essential research activity. A CellTox Green Cytotoxicity Assay to monitor cytotoxicity in real time of continues cell culture during 40 hours of the compound treatment was used to screen Tox21 10K library compounds in HepG2 cells. CellTox Green Cytotoxicity Assay is a nonlytic, homogeneous, biofluorescent method to measure cytotoxicity in cell culture after experimental manipulation. The assay system uses a proprietary asymmetric cyanine dye that is excluded from viable cells but preferentially stains the dead cell's DNA. […] Viable cells produce no appreciable increases in fluorescence. Therefore, the fluorescence signal produced by the binding interaction with dead cell DNA is proportional to cytotoxicity.
The mixture of HepG2 cell suspension and reagents were dispensed at 600cells/6 ul/well in 1536-well tissue culture treated black solid bottom plates using a Multidrop dispenser. After the assay plates were incubated at a 37 C/5% CO2 incubator for 5 hours, 23 nL of compounds dissolved in DMSO, positive and negative controls was transferred to the assay plate by a pintool work station. The plates were incubated at 37 C for 40 hours. The fluorescence intensity were measured at 0h, 8h, 16h, 24h, 32h and 40h time points using ViewLux plate reader during compound treatment.
For `O=C(O)C(Cl)Br` (stereo not given), the outcome was “inactive”. In the case of `ClCC1CO1` (stereo not given), the outcome is reported as “inactive”. With `CC1=C2[C@H]3OC(=O)[C@@H](C)[C@@H]3CC[C@@]2(C)C=CC1=O` the outcome was “inactive”. With `CCOC(=O)CCl` the outcome was “inactive”. With `CC(C)N(Cc1ccccc1)C(=O)C(C)(C)C` the outcome was “inactive”. In the case of `O=CCCl`, the outcome is reported as “inactive”. With `CC1NCCOC1c1ccccc1` (stereo not given) the outcome was “inactive”. With `CC(C)[C@]12CC(=O)[C@H](C)[C@H]1C2` the outcome was “inactive”. For `BrCC1CO1` (stereo not given), the outcome was “inactive”. For `C[N+]1(C)CCCCC1`, the outcome was “inactive”. For `CCN1CCCC1CNC(=O)C(O)(c1ccccc1)c1ccccc1` (stereo not given), the outcome was “inactive”. In the case of `O=c1[nH]oc2c1CCNC2`, the outcome is reported as “inactive”. For `Cc1ccc2c(c1)C1CN(C)CCC1N2` (stereo not given), the cytotoxicity was -0.534% [at 15.8 µM] (inactive). In the case of `C[C@@H](N)[C@@H](O)c1ccccc1`, the outcome is reported as “inactive”. With `ClCCCCl` the outcome was “inactive”. With `O=[N+]([O-])c1cccc(CCl)c1` the outcome was “inactive”. With `CC(C)c1ccc(O)cc1` the outcome was “inactive”. In the case of `CCC1(c2ccccc2)CCC(=O)NC1=O` (stereo not given), the outcome is reported as “inactive”. For `CN(C)CCN(C)C`, the outcome was “inactive”. For `CCCCCCCCBr`, the outcome was “inactive”. In the case of `C=CCc1cc(OC)c2c(c1)OCO2`, the outcome is reported as “inactive”. With `CC(Cc1ccccc1)NCCn1cnc2c1c(=O)n(C)c(=O)n2C` (stereo not given) the outcome was “inactive”. In the case of `[O-][Br+2]([O-])O`, the outcome is reported as “inactive”. For `CON(C)C(=O)Nc1ccc(Br)cc1`, the outcome was “inactive”. In the case of `CCCCOC(C)=O`, the outcome is reported as “inactive”. In the case of `CC(C)(C1CCC(O)CC1)C1CCC(O)CC1` (stereo not given), the outcome is reported as “inactive”. For `COC[C@@H](NC(C)=O)C(=O)NCc1ccccc1`, the outcome was “inactive”. For `CC(Cc1ccccc1)NCCCCl` (stereo not given), the outcome was “inactive”. For `C=CCCC#N`, the outcome was “inactive”. For `CCCN1CCC[C@@H]2Cc3[nH]ncc3C[C@H]21`, the outcome was “inactive”. With `ClC1=C(Cl)C2(Cl)C(CBr)CC1(Cl)C2(Cl)Cl` (stereo not given) the outcome was “inactive”. In the case of `C[C@]12C=CC(=O)C=C1CC[C@@H]1[C@@H]2CC[C@@]2(C)[C@H]1CC[C@]2(C)O`, the outcome is reported as “inactive”. For `O=C(CCl)NCO`, the outcome was “inactive”. In the case of `Cc1ccc(Cl)c(O)c1`, the outcome is reported as “inactive”. For `CCN(CCO)CCO`, the outcome was “inactive”. In the case of `C=C1C[C@@H]2[C@H](CC[C@]3(C)C(=O)CC[C@@H]23)[C@@]2(C)C=CC(=O)C=C12`, the outcome is reported as “inactive”. In the case of `COc1ccc(C=O)cc1O`, the outcome is reported as “inactive”. In the case of `CCNc1nc(NCC)nc(SC)n1`, the outcome is reported as “inactive”. With `O=C(O)CBr` the outcome was “inactive”. In the case of `O=C(NC(O)C(Cl)(Cl)Cl)NC(O)C(Cl)(Cl)Cl` (stereo not given), the outcome is reported as “inactive”.
% is scaled to controls: 0 for no effect and ±100 for the full control effect.
